Measurements: PubChem BioAssay (Tox21)
Inconclusive results are not listed. Active and inactive are the calls of the source. Unless noted, calls come from the whole dose curve.

Tests used:
[1] = Nuclear factor erythroid 2-related factor 2/antioxidant responsive element (Nrf2/ARE) small molecule agonists: qHTS cell viability counter screen in human keratinocytes (AID 1919968; active = well fitted curve in the direction sought with a large enough effect in the repeat runs; an effect the other way counts as inactive or inconclusive; note: nearly all actives have a fitted effect of over 55% in size)
Procedure, shortened: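 Seed 1,500 KeratinoSens cells per well, then incubate 5 h at 37 C/5% CO2. Add compounds in DMSO and incubate 23 h. Add CellTiter-Fluor, wait 1 h and read fluorescence.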

[2] = Nuclear factor erythroid 2-related factor 2/antioxidant responsive element (Nrf2/ARE) small molecule agonists: luciferase reporter gene qHTS assay in human keratinocytes (AID 1919969); note: nearly all actives have a fitted effect of over 35% in size
[3] = molecular target: Gonadotropin-releasing hormone receptor (Homo sapiens) (UniProt P30968); assay: Human gonadotropin-releasing hormone receptor (GnRHR) small molecule agonists, calcium flux assay in GnRHR-HEK293 cells (AID 1920063); note: nearly all actives have a fitted effect of over 35% in size
Procedure, shortened: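 Cells: HEK293 stably expressing human GnRHR. Steps: overnight (18 h) culture, 1 h calcium dye loading at 37 C, compound addition, kinetic fluorescence read at 480/540 nm. Each compound tested at 15 concentrations in triplicate.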

[4] = molecular target: KiSS-1 receptor (Homo sapiens) (UniProt Q969F8); assay: Human kisspeptin (KISS1R) small molecule agonists, calcium flux assay in KISS1R-HEK293 cells (AID 1920064; active = well fitted curve in the direction sought with a large enough effect in the repeat runs; an effect the other way counts as inactive or inconclusive)
Procedure, shortened: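 Cells plated and incubated 18 h; dye added, 1 h at 37 C; compounds in DMSO pinned in; signal read at 480/540 nm every second for 3 min. Each compound tested at 15 concentrations in triplicate.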

[5] = G protein-coupled receptor (GPCR) small molecule agonists, calcium flux assay: HEK293 wild type cell line counter screen (AID 1920065)
Procedure, shortened: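 Counter-screen of the Tox21 10K library for non-specific calcium release: dye-loaded cells received compounds in DMSO and were monitored by kinetic fluorescence (480/540 nm, 3 min). Fifteen concentrations, run in triplicate.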

[6] = p53 small molecule agonists, cell-based qHTS assay with human liver microsomes (AID 1963577)
Procedure, shortened: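 Compounds act here after metabolic activation: human liver microsomes and NADPH, both at 0.5 mg/mL final, were co-added to p53RE-bla cells. Incubation ran 16 h at 37 C, followed by LiveBLAzer detection.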

[7] = p53 small molecule agonists, cell-based qHTS assay with rat liver microsomes (AID 1963578)
Procedure, shortened: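 Read-out is beta-lactamase reporter fluorescence (LiveBLAzer, 2 h, room temperature, dark) in p53RE-bla cells treated 16 h at 37 C with compound, rat liver microsomes and NADPH, both 0.5 mg/mL final.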

[8] = p53 small molecule agonists, cell-based qHTS assay with human liver microsomes: qHTS cell viability counter screen (AID 1963579); note: nearly all actives have a fitted effect of over 45% in size
Procedure, shortened: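 Cells carrying the p53 response-element beta-lactamase reporter are treated for 16 h at 37 C with test compounds in the presence of human liver microsomes and NADPH (both 0.5 mg/mL final); ATP-based CellTiter-Glo luminescence then reports viability.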

[9] = p53 small molecule agonists, cell-based qHTS assay with rat liver microsomes: qHTS cell viability counter screen (AID 1963580); note: nearly all actives have a fitted effect of over 45% in size
Procedure, shortened: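 In HCT-116 cells carrying a p53 response element-bla reporter, compounds were metabolically activated in situ by rat liver microsomes with NADPH over 16 h. Cell ATP content then served as the cytotoxicity measure.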

[10] = p53 small molecule agonists, cell-based qHTS assay: qHTS cell viability counter screen (AID 1963581); note: nearly all actives have a fitted effect of over 45% in size
Procedure, shortened: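 Cells: HCT-116 with p53 response element-driven beta-lactamase. Treatment: 16 h, 37 C, compounds in DMSO. Read: CellTiter-Glo luminescence after 30 min RT.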

[11] = p53 small molecule agonists, cell-based qHTS assay (AID 1963582; active = well fitted activation curve with a large enough effect in the signal ratio in the repeat runs, not every such curve was filed as active; the % refers to the signal ratio)
Procedure, shortened: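 Quantitative HTS in p53RE-bla cells: after a 5 h settling period, compounds delivered in DMSO were left on cells for 16 h at 37 C, and reporter induction was measured as fluorescence following 2 h substrate loading.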

[12] = molecular target: 5-hydroxytryptamine receptor 2A (Homo sapiens) (UniProt P28223); assay: 5-hydroxytryptamine receptor 2A (HTR2A) small molecule antagonists, cell-based qHTS assay (AID 1963586); note: nearly all actives have a fitted effect of over 45% in size
Procedure, shortened: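 Antagonist-mode intracellular calcium assay: DOI (4 nM) added after 5 min compound pre-incubation at room temperature to dye-loaded HTR2A-CHO cells. Fluorescence followed for 3 min, sampled every second.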

[13] = molecular target: 5-hydroxytryptamine receptor 2A (Homo sapiens) (UniProt P28223); assay: 5-hydroxytryptamine receptor 2A (HTR2A) small molecule agonists, cell-based qHTS assay (AID 1963587); note: nearly all actives have a fitted effect of over 30% in size
Procedure, shortened: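 HTR2A-CHO cells, plated 18 h at 37 C/5% CO2, dye-loaded 1 h at 37 C; compounds in DMSO added by pin tool (agonist mode). Intracellular calcium flux read as kinetic fluorescence on FDSS over 2 min at 1 s intervals.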

[14] = molecular target: Muscarinic acetylcholine receptor M1 (Homo sapiens) (UniProt P11229); assay: Cholinergic receptor muscarinic 1 (CHRM1) small molecule antagonists, cell-based qHTS assay (AID 1963588); note: nearly all actives have a fitted effect of over 40% in size
Procedure, shortened: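 CHRM1-CHO calcium-flux assay, antagonist mode. Cells were seeded 18 h, dye-loaded 1 h at 37 C and given compound for 5 min at RT, then acetylcholine was added at 50nM. FDSS fluorescence was read 3 min; 15 concentrations, three runs.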

[15] = molecular target: Muscarinic acetylcholine receptor M1 (Homo sapiens) (UniProt P11229); assay: Cholinergic receptor muscarinic 1 (CHRM1) small molecule agonists, cell-based qHTS assay (AID 1963589); note: nearly all actives have a fitted effect of over 35% in size
Procedure, shortened: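 Agonist-mode qHTS in CHO cells stably carrying human muscarinic M1. Intracellular calcium is tracked by fluorescence every second after compound transfer; each compound runs at 15 concentrations in three independent runs.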

[16] = cAMP Responsive Elements (CRE) small molecule agonists, cell-based qHTS assay (AID 1963590)
Procedure, shortened: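 Agonist mode qHTS in CRE-bla HEK 293T cells: compounds dosed from DMSO for 3 h at 37 C/5% CO2, followed by LiveBLAzer B/G FRET substrate for 2 h at room temperature.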

[17] = cAMP Responsive Elements (CRE) small molecule antagonists, cell-based qHTS assay (AID 1963591; active = well fitted inhibition curve with a large enough effect in the signal ratio in the repeat runs, not every such curve was filed as active; the % refers to the signal ratio)
Procedure, shortened: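 Antagonist mode: test compounds are co-incubated with the adenylyl cyclase activator NKH477 (0.25 uM final) on CRE-bla HEK293T cells for 3 h at 37 °C, followed by LiveBLAzer substrate loading.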

[18] = molecular target: Beta-2 adrenergic receptor (Homo sapiens) (UniProt P07550); assay: Adrenergic beta2 receptor (ADRB2) small molecule antagonists, cell-based qHTS assay (AID 1963592); note: series mostly up to about 92 µM; nearly all actives have a fitted effect of over 50% in size
Procedure, shortened: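 Cells (CHO, stable ADRB2 overexpression) incubated 18-20hr at 37C; compounds added from DMSO; agonist mix (1nM isoproterenol, 100uM IBMX, 25uM Ro-20-1724) added; 0.5hr RT; d2-cAMP and anti-cAMP-cryptate added; 1hr RT; 665/615 nm read.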

[19] = molecular target: D(2) dopamine receptor (Homo sapiens) (UniProt P14416); assay: Dopamine D2 receptor (DRD2) small molecule agonists, cell-based qHTS assay (AID 1963594); note: nearly all actives have a fitted effect of over 35% in size
Procedure, shortened: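 HEK293 cells stably expressing DRD2 were cultured 24 h at 37 C, then given Ro20-1724 (0.1 mM final) and compounds for 10 min at room temperature. NKH477 (200nM) was then added for 30 min. cAMP was read by HTRF.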

[20] = molecular target: D(2) dopamine receptor (Homo sapiens) (UniProt P14416); assay: Dopamine D2 receptor (DRD2) small molecule antagonists, cell-based qHTS assay (AID 1963595; active = well fitted inhibition curve with a large enough effect in the signal ratio in the repeat runs, with a control signal flat; the % refers to the signal ratio)
Procedure, shortened: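 HEK293 cells stably expressing DRD2 were preincubated with 0.1 mM Ro20-1724, then with compound for 10 min at room temperature. Cells were stimulated with 200 nM NKH477 plus 12 nM quinpirole for 30 min, and cAMP was read by HTRF.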

Measured: Potency

Chain of D(2) dopamine receptor (Homo sapiens) (P14416 whole entry, looked up): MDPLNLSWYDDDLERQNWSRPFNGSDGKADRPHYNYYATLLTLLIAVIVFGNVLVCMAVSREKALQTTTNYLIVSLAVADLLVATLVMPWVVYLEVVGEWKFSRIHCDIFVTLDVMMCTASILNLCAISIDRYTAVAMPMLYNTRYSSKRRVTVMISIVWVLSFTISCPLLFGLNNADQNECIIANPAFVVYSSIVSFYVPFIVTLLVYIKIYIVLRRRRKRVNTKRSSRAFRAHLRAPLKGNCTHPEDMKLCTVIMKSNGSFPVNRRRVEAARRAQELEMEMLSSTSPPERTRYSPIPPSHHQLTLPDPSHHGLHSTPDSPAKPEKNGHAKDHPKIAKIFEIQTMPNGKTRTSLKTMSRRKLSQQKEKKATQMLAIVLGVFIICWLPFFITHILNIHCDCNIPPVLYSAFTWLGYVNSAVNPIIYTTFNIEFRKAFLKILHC
Chain of KiSS-1 receptor (Homo sapiens) (Q969F8 whole entry, looked up): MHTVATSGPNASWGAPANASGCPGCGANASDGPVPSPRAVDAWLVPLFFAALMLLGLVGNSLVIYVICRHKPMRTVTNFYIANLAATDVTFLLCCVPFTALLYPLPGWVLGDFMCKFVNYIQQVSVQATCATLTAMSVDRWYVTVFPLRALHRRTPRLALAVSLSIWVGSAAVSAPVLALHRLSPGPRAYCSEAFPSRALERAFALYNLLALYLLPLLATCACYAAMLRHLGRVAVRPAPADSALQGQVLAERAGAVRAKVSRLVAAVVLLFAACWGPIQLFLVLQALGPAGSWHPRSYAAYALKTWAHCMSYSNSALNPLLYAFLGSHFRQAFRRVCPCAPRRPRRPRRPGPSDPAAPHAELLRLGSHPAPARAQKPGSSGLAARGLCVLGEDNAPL
Chain of Beta-2 adrenergic receptor (Homo sapiens) (P07550 whole entry, looked up): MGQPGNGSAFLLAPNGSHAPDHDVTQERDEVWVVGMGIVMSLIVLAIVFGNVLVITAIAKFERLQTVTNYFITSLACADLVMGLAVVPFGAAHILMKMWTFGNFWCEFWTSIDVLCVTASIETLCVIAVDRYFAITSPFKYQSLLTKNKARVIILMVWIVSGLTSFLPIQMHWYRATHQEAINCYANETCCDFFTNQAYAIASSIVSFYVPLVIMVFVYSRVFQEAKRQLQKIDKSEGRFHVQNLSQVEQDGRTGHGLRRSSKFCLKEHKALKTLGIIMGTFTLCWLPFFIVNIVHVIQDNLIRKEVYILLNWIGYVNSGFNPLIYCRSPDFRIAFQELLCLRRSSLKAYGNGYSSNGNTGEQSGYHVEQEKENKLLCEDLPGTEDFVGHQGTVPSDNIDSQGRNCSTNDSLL
Chain of 5-hydroxytryptamine receptor 2A (Homo sapiens) (P28223 whole entry, looked up): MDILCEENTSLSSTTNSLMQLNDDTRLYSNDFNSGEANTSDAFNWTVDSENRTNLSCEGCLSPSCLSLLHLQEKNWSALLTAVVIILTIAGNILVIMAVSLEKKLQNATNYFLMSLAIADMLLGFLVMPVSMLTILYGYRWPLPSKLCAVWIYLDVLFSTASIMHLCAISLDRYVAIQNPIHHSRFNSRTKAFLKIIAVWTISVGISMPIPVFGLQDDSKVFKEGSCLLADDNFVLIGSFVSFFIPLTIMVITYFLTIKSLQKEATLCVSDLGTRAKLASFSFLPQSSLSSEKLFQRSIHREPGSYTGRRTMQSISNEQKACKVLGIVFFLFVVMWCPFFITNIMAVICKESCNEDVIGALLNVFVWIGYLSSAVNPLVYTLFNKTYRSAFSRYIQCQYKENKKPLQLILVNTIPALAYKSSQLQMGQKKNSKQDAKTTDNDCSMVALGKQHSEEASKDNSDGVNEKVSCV
Chain of Gonadotropin-releasing hormone receptor (Homo sapiens) (P30968 whole entry, looked up): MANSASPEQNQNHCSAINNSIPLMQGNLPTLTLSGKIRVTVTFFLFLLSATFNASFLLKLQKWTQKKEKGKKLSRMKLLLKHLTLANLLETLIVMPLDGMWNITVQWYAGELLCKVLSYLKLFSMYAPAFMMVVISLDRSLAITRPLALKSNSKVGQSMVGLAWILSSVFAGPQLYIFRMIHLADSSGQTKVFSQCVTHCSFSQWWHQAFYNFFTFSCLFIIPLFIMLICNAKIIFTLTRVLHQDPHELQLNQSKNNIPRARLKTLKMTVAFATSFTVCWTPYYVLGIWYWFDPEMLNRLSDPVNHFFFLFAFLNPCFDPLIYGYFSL
Chain of Muscarinic acetylcholine receptor M1 (Homo sapiens) (P11229 whole entry, looked up): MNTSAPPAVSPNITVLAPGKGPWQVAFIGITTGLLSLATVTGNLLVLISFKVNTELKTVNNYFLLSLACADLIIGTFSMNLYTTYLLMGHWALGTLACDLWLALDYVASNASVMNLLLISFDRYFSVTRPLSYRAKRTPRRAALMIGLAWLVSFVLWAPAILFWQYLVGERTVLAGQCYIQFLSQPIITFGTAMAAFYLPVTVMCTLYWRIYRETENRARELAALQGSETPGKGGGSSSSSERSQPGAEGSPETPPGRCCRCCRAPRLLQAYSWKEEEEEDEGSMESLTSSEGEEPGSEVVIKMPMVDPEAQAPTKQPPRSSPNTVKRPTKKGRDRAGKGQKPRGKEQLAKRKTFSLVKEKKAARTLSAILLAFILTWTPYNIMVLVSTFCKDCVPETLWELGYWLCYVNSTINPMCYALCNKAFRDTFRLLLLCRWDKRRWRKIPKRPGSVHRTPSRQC

CC1=C(CC=O)C(C)(C)CCC1
inactive: all assays above

CC(=O)c1ccc(Cl)c(Cl)c1Cl
inactive: all assays above

CCOC(=O)C(C)(C)C
inactive: all assays above

Nc1cccc(S(=O)(=O)O)c1
inactive: all assays above

COc1ccccc1N1CCN(CC(O)COc2cc(OC)c(OC)c(OC)c2)CC1 (stereo not drawn)
not listed: [19]
inactive: all other assays above

CCOC(=O)C(O)c1ccccc1 (stereo not drawn)
inactive: all assays above

CC1(C)C(=O)C(C)(C)C1=O
inactive: all assays above

CC(=O)c1ccc(C(C)=O)cc1
inactive: all assays above

Clc1cc(Cl)nc(Cl)n1
not listed: [19]
inactive: all other assays above

O=C(O)C(O)[C@H](O)[C@@H](O)[C@H](O)[C@H](O)CO (stereo partly drawn)
inactive: all assays above

CCCCC(CC)COC(=O)c1ccccc1O (stereo not drawn)
inactive: all assays above

C[Si]1(C)N[Si](C)(C)N[Si](C)(C)N1
inactive: all assays above

O=C(O)CNC(=O)c1ccc([N+](=O)[O-])cc1
inactive: all assays above

C=CCOc1c(Br)cc(C(C)(C)c2cc(Br)c(OCC=C)c(Br)c2)cc1Br
inactive: all assays above
